A number with no mark means an inactive call. Inconclusive results are not listed. Activity calls are given as the source filed them. Calls come from the whole dose curve; as a rule, active = well fitted activation curve with a large enough effect in the repeat runs; inconclusive = weak or mixed curves; inactive = flat fitted curve, though single readings scatter.
% is set by controls: 0 for no effect and ±100 for the full control effect; potency is the fitted concentration of half-maximal effect.

A short description of the first assay: A CellTox Green Cytotoxicity Assay to monitor cytotoxicity in HEK293 cells - 32 hour (AID 1224881). Note: nearly all actives have a fitted effect of over 40% in size. The conditions noted are these: CellTox Green fluorescence; series mostly up to 76.8 µM; cytotoxicity increase: at the top concentration. The method in brief: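 Dead-cell fluorescence measured kinetically: asymmetric cyanine dye, HEK293, 600 cells/well, 5 h settle, 23 nL cpd/DMSO, 37 C, reads 0–40 h every 8 h.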
In the case of `CC(C)(C)NCC(O)COc1cccc2c1C[C@H](O)[C@H](O)C2` (some centres not stated), the “cytotoxicity increase” value was -0.459% [at 35.3 µM].

Regarding `CC(=O)OCC(=O)[C@@]1(OC(C)=O)[C@@H](C)C[C@H]2[C@@H]3C[C@H](F)C4=CC(=O)C=C[C@]4(C)[C@@]3(F)[C@@H](O)C[C@@]21C`, the “cytotoxicity increase” value was 3.06% [at 35.3 µM]. For `O=C(O)c1cc(Cl)cc(Cl)c1O`, the “cytotoxicity increase” value is -4.07%. The same measure, in the same setting: to `CCOC(=O)Oc1ccc(CCNC(=O)[C@H](CCSC)NC(C)=O)cc1OC(=O)OCC` belongs -1.16% [at 35.3 µM]; to `CCN(Cc1cccc(S(=O)(=O)O)c1)c1ccc(C(=C2C=CC(=[N+](CC)Cc3cccc(S(=O)(=O)O)c3)C=C2)c2ccc(O)cc2S(=O)(=O)[O-])cc1`, 2.67% [at 35.3 µM]. Still for that read-out and setting: under `COC(CC(C)CCCC(C)(C)O)OC` (configuration not stated) stands -2.13%; under `Oc1cccc2[nH]ccc12`, 5.12% [at 35.3 µM]. Still for that read-out and setting: under `CCN(CC)CC(=O)Nc1c(C)cccc1C(=O)OC` stands -1.97% [at 35.3 µM]; under `CCN(CC)CCNC(=O)c1cc(Cl)c(N)cc1OC`, -1.19% [at 35.3 µM]. For `CCCCOC(=O)CCCCC(=O)OCCCC`, the “cytotoxicity increase” value was 7%. Turning to `CN(C)CC/C=C1\c2ccccc2Sc2ccc(Cl)cc21`, the Potency is 26.8 µM (active).

`CCN(CC)c1cccc(O)c1`: the “cytotoxicity increase” value was 1.45%.

Regarding `CC1=CC[C@@]23C[C@@H]1C(C)(C)[C@@H]2CC[C@H]3C`, the “cytotoxicity increase” value was 26%. Take `O=C(c1ccccc1)C1CCC1`: the Potency is 24.5 µM (active).

Another assay in a line: A CellTox Green Cytotoxicity Assay to monitor cytotoxicity in HepG2 cells - 0 hour (AID 1224882). Note: nearly all actives have a fitted effect of over 35% in size. The conditions noted are these: CellTox Green fluorescence; series mostly up to 76.8 µM; cytotoxicity: at the top concentration. The method in brief: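 First, HepG2 cells (600/well) mixed with reagent were plated; second, after 5 h at 37 C they received compounds via pintool; third, fluorescence was measured at 0 h through 40 h at 8 h intervals.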
Regarding `CC(=O)OCCC(C)CC(C)(C)C` (configuration not stated), the “cytotoxicity” value was -7.7%. The same measure, in the same setting: to `CCCCCCCC/C=C\CCCCCCCC(=O)OCCO` belongs 0.257%; to `CS(=O)(=O)c1ccc([C@@H](C[C@H]2CCC(=O)C2)C(=O)Nc2cnccn2)cc1Cl`, -2.17%. On the same count and under the same terms, to `Cc1ccc2nc(N)[nH]c(=O)c2c1Sc1ccncc1` belongs -3.6% [at 35.3 µM].

As for `CC(C)Cc1ccc(CC(=O)O)cc1`, the Potency was 19 µM (active). As to `COc1cc(NCc2ccc3nc(N)nc(N)c3c2C)cc(OC)c1OC`, the “cytotoxicity” value is -0.199% [at 35.3 µM]. Same read-out and setting: to `O=[N+]([O-])C1(Br)COCOC1` belongs -9.32%. Same read-out and setting: under `CC/C=C\C/C=C\C/C=C\CCCCCCCC(=O)OCC` stands -2.12%; under `CN1CCCN(C(c2ccccc2)c2ccc(Cl)cc2)CC1` (configuration not stated), 0.227% [at 35.3 µM].

Consider `O=C(O)c1cccc(C[C@@H]2COc3ccc(OCc4nc5cc(F)ccc5s4)cc3[C@@H]2O)c1`, for which the “cytotoxicity” value is -1.36%. On the same count and under the same terms, under `Cc1ccc(N(CCO)CCO)cc1` stands -6.4%; under `CC1CCC(C(C)CS)CC1S` (configuration not stated), 2.32%; under `c1ccc(CCCc2ccncc2)cc1`, 12%. As for `Cc1c[nH]c2ccccc12`, the “cytotoxicity” value is -11.4% [at 35.3 µM]. For the molecule `COc1ccc(C)cc1`, the “cytotoxicity” value is -1.66%. On to `Cc1ccc2c(c1[N+](=O)[O-])C(=O)c1ccccc1C2=O`, for which the “cytotoxicity” value was 4.95% [at 35.3 µM]. The same measure, in the same setting: under `CC(C)(C)NCC(O)COc1cccc2c1C[C@H](O)[C@H](O)C2` (some centres not stated) stands 7.14% [at 35.3 µM]; under `CC(=O)OCC(=O)[C@@]1(OC(C)=O)[C@@H](C)C[C@H]2[C@@H]3C[C@H](F)C4=CC(=O)C=C[C@]4(C)[C@@]3(F)[C@@H](O)C[C@@]21C`, -5.11% [at 35.3 µM]. On the same count and under the same terms, under `CCOC(=O)Oc1ccc(CCNC(=O)[C@H](CCSC)NC(C)=O)cc1OC(=O)OCC` stands -0.0999% [at 35.3 µM]; under `CC(C)COC(=O)c1ccc(O)cc1`, 4.59%. In the case of `CCC(Cl)CC(Cl)C(Cl)C(Cl)C(Cl)C(C)Cl` (configuration not stated), the cytotoxicity was 0.838% [at 15.8 µM]. Same read-out and setting: to `COC(CC(C)CCCC(C)(C)O)OC` (configuration not stated) belongs -4.11%.

Take `Oc1cccc2[nH]ccc12`: the “cytotoxicity” value was 2.83% [at 35.3 µM]. Consider `CCN(CC)CC(=O)Nc1c(C)cccc1C(=O)OC`, for which the “cytotoxicity” value is -11.3% [at 35.3 µM]. The same measure, in the same setting: under `CCN(CC)CCNC(=O)c1cc(Cl)c(N)cc1OC` stands 1.94% [at 35.3 µM]; under `CCN(CC)c1cccc(O)c1`, -0.525%. For the molecule `CC1=CC[C@@]23C[C@@H]1C(C)(C)[C@@H]2CC[C@H]3C`, the “cytotoxicity” value was 2.04%. Take `O=C(c1ccccc1)C1CCC1`: the Potency is 38.9 µM (active).

These data come from PubChem BioAssay (Tox21).
